# Assay results as given in article PMC4053984, “DNA binding specificities of the long zinc-finger recombination protein PRDM9”.
# Molecular target: PRDM9Cst (Mus musculus (CAST/EiJ))
# Assay: competition EMSA; competition against biotin-labeled 75-bp Hlx1 B6 oligo; 10 mM Tris pH 7.5, 50 mM KCl, 1 mM DTT, 50 ng/ul poly(dI/dC), 0.05% NP-40, crude E. coli extract 3 ul in 20 ul; 1 h with unlabeled competitor, then 4 h with biotin-labeled 75-bp Hlx1; temperature not stated; high values mean tight binding
# Conditions: tags: N-terminal His tag (pBAD/HisB); dsDNA, one strand shown
# Chain of PRDM9Cst (Mus musculus (CAST/EiJ)) (chain, as listed by the source): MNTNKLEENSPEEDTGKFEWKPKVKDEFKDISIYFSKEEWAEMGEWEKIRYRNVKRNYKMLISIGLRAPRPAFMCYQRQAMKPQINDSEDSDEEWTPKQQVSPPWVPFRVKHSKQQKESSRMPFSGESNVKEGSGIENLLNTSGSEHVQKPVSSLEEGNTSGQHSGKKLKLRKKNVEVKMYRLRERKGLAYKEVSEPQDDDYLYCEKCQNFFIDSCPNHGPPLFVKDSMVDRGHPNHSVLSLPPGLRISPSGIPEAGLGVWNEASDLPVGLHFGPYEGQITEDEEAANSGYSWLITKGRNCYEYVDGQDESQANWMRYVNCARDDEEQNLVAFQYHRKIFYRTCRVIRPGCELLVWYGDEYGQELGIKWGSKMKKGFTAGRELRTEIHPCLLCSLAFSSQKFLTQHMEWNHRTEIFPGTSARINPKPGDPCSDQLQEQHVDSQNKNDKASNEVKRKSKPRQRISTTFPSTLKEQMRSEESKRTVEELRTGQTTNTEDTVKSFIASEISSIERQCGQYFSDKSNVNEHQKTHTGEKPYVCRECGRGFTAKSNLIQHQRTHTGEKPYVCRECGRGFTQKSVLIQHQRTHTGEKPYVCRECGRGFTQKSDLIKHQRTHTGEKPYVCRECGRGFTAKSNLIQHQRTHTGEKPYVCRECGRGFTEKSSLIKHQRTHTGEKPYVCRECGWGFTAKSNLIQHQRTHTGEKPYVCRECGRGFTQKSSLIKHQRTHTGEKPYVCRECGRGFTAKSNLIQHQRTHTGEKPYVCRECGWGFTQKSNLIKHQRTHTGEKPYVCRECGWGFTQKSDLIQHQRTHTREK
row,Sequence,binding signal
1,ATAGTGTGCAGAATTGGACCCTGCCCTTTCTTT,"-0.1 Bmut (0 = wild type, -1 = scrambled)"
2,ATAGTGTGCAGACTTGGAACCTGCCCTTTCTTT,"-0.1 Bmut (0 = wild type, -1 = scrambled)"
3,ACAGTGTGCAGACTTGGACCCTGCCCTTTCTTT,"-0.1 Bmut (0 = wild type, -1 = scrambled)"
4,ATAGTGTGCAGACGTGGACCCTGCCCTTTCTTT,"-0.4 Bmut (0 = wild type, -1 = scrambled)"
5,ATAGTGTGCAGACTTGGTCCCTGCCCTTTCTTT,"0.1 Bmut (0 = wild type, -1 = scrambled)"
6,ATGGTGTGCAGACTTGGACCCTGCCCTTTCTTT,"0 Bmut (0 = wild type, -1 = scrambled)"
7,ATAGTGTGCAGACTGGGACCCTGCCCTTTCTTT,"-0.3 Bmut (0 = wild type, -1 = scrambled)"
8,ATAGTGTGCAGACTTGGACCCTGGCCTTTCTTT,"0.03 Bmut (0 = wild type, -1 = scrambled)"
9,ATAGTGTGCAGACTTGGACCCTGCCCTTTGTTT,"-0 Bmut (0 = wild type, -1 = scrambled)"
